Measurements from PubChem BioAssay AID1159580 (chemical genetic matrix, 2015).
Values joined by “and” are separate entries in the source; they are usually repeats but may differ in a detail not shown here. Equal values may be shown once. Hit rate of the full screen: of about 5,500 compounds, about 2,000 (36%) were called active. Not shown: some 18% with an inconclusive outcome. No stated cut-off is given here; in the data, active means normalized growth mostly below about 0.91 (no sharp cut-off); inconclusive means no clear call, values can overlap the other calls; inactive means mostly above about 0.92. The list shows a part of the results.

Test: chemical genetic growth profiling, strain panel (AID 1159580);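 further: tested at 20 µM; growth read once vehicle control cultures reached saturation at 30 °C; 1 = growth at the plate median or of vehicle wells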
Settings: S. cerevisiae deletion strains, growth OD

Measured: normalized growth

CCCn1c(=O)c2[nH]c(C3CCCC3)nc2n(CCC)c1=O
inactive: locus YAL013W, strain DEP1, stronger effect = lower value 0.992 | locus YAL021C, strain ccr4, stronger effect = lower value 1.01 | locus YAL026C, strain drs2, stronger effect = lower value 0.984 | locus YAL030W, strain snc1, stronger effect = lower value 0.973 | locus YAL040C, strain CLN3, stronger effect = lower value 0.995 | locus YBL061C, strain skt5, stronger effect = lower value 0.989 | locus YBR009C, strain hhf1, stronger effect = lower value 0.969 | locus YBR021W, strain FUR4, stronger effect = lower value 1.01 | locus YBR023C, strain chs3, stronger effect = lower value 0.986 | locus YBR171W, strain sec66, stronger effect = lower value 0.976 | locus YBR229C, strain ROT2, stronger effect = lower value 0.992 | locus YBR231C, strain swc5, stronger effect = lower value 0.984 | locus YBR279W, strain paf1, stronger effect = lower value 1 | locus YCL011C, strain gbp2, stronger effect = lower value 0.986 | locus YCL016C, strain dcc1, stronger effect = lower value 0.98 | locus YCL029C, strain bik1, stronger effect = lower value 0.959 | locus YCL061C, strain MRC1 (second series), stronger effect = lower value 0.999 | locus YCL061C, strain MRC1, stronger effect = lower value 0.977 | locus YCL069W, strain vba3, stronger effect = lower value 0.98 | locus YCR088W, strain abp1, stronger effect = lower value 0.983 | locus YDL005C, strain med2, stronger effect = lower value 0.992 | locus YDL035C, strain GPR1, stronger effect = lower value 0.981 | locus YDL040C, strain nat1, stronger effect = lower value 0.984 | locus YDL074C, strain BRE1, stronger effect = lower value 0.973 | locus YDL101C, strain DUN1, stronger effect = lower value 0.992 | locus YDL134C, strain PPH21, stronger effect = lower value 0.993 | locus YDL185W, strain tfp1, stronger effect = lower value 0.926 | locus YDL192W, strain arf1, stronger effect = lower value 0.977 | locus YDR001C, strain nth1, stronger effect = lower value 0.986 | locus YDR069C, strain doa4, stronger effect = lower value 0.976 | locus YDR101C, strain arx1, stronger effect = lower value 0.976 | locus YDR137W, strain rgp1, stronger effect = lower value 0.954 | locus YDR150W, strain NUM1, stronger effect = lower value 0.968 | locus YDR159W, strain sac3, stronger effect = lower value 0.968 | locus YDR162C, strain NBP2, stronger effect = lower value 0.998 | locus YDR195W, strain ref2 0.947 | locus YDR297W, strain sur2, stronger effect = lower value 0.99 | locus YDR318W, strain mcm21, stronger effect = lower value 0.964 | locus YDR334W, strain swr1, stronger effect = lower value 0.988 | locus YDR335W, strain msn5, stronger effect = lower value 0.987 | locus YDR363W, strain ESC2, stronger effect = lower value 1.01 | locus YDR388W, stronger effect = lower value 0.96 | locus YDR392W, strain spt3, stronger effect = lower value 0.839 | locus YDR502C, strain sam2, stronger effect = lower value 0.98 | locus YEL003W, strain gim4, stronger effect = lower value 0.985 | locus YEL037C, strain rad23, stronger effect = lower value 0.991 | locus YEL061C, strain CIN8 (second series), stronger effect = lower value 0.987 | locus YEL061C, strain CIN8, stronger effect = lower value 0.994 | locus YER002W, strain NOP16, stronger effect = lower value 1.01 | locus YER015W, strain faa2, stronger effect = lower value 1 | locus YER016W, strain bim1, stronger effect = lower value 0.98 | locus YER110C, stronger effect = lower value 0.949 | locus YER111C, strain swi4, stronger effect = lower value 0.993 | locus YER155C, strain BEM2 (second series), stronger effect = lower value 0.921 | locus YER155C, strain BEM2, stronger effect = lower value 0.995 | locus YER167W, strain BCK2, stronger effect = lower value 0.971 | locus YFR010W, strain ubp6, stronger effect = lower value 0.992 | locus YGL078C, strain dbp3, stronger effect = lower value 0.967 | locus YGL086W, strain mad1, stronger effect = lower value 0.98 | locus YGL167C, strain pmr1, stronger effect = lower value 0.982 | locus YGL173C, strain kem1, stronger effect = lower value 0.983 | locus YGL227W, strain vid30, stronger effect = lower value 0.98 | locus YGL240W, strain doc1, stronger effect = lower value 0.989 | locus YGL248W, strain PDE1, stronger effect = lower value 0.995 | locus YGL253W, strain hxk2, stronger effect = lower value 0.992 | locus YGR078C, strain PAC10, stronger effect = lower value 0.985 and 0.986 | locus YGR135W, strain pre9, stronger effect = lower value 1 | locus YGR229C, strain SMI1, stronger effect = lower value 0.996 and 0.953 | locus YGR252W, strain gcn5, stronger effect = lower value 0.926 | locus YHR013C, strain ard1, stronger effect = lower value 0.928 | locus YHR027C, strain rpn1, stronger effect = lower value 0.988 | locus YHR030C, strain SLT2, stronger effect = lower value 0.984 | locus YHR079C, strain IRE1 (second series), stronger effect = lower value 0.975 | locus YHR094C, strain hxt1, stronger effect = lower value 0.963 | locus YHR129C, strain ARP1, stronger effect = lower value 0.985 | locus YHR142W, strain chs7, stronger effect = lower value 0.988 | locus YHR200W, strain rpn10, stronger effect = lower value 0.963 | locus YIL066C, strain RNR3, stronger effect = lower value 0.972 | locus YIL073C, strain SPO22, stronger effect = lower value 0.914 | locus YIL125W, strain kgd1, stronger effect = lower value 0.985 | locus YIR030C, strain dcg1, stronger effect = lower value 0.977 | locus YJL092W, strain hpr5, stronger effect = lower value 1 | locus YJL095W, strain BCK1 (second series), stronger effect = lower value 0.981 | locus YJL095W, strain BCK1, stronger effect = lower value 0.996 | locus YJL115W, strain asf1, stronger effect = lower value 0.994 | locus YJL129C, strain trk1, stronger effect = lower value 0.943 | locus YJL134W, strain LCB3, stronger effect = lower value 0.979 | locus YJL154C, strain vps35, stronger effect = lower value 0.979 | locus YJL164C, strain tpk1, stronger effect = lower value 0.988 | locus YJL166W, strain qcr8, stronger effect = lower value 0.988 | locus YJL168C, strain set2, stronger effect = lower value 0.971 | locus YJL187C, strain SWE1 (second series), stronger effect = lower value 0.982 | locus YJL187C, strain SWE1, stronger effect = lower value 0.995
